# The whole screen tested about 5,500 compounds, of which about 2,000 (36%) were called active. Inconclusive results (about 18%) are left out. The list shows a part of the results. Unmarked numbers belong to inactive results. Cut-off read from the data, not from the text of the source: active = normalized growth mostly below about 0.91 (no sharp cut-off); inconclusive = no clear call, values can overlap the other calls; inactive = mostly above about 0.92.
# Test: chemical genetic growth profiling, strain panel (AID 1159580);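 note: tested at 20 µM; growth read once vehicle control cultures reached saturation at 30 °C; 1 = growth at the plate median or of vehicle wells; lower values mean less growth of the strain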
# Details: growth OD
structure (smiles),measurement,setting,value
CC(=O)O[C@@H]1C=C[C@@]2(C)C(C[C@@H](OC(C)=O)[C@@]3(C)C4=CC(=O)O[C@@H](c5ccoc5)[C@]4(C)CCC23)C1(C)C (some centres not stated),normalized growth,"S. cerevisiae deletion strains, locus YJR066W, strain TOR1, active compounds read low",0.928
same,normalized growth,"S. cerevisiae deletion strains, locus YJR075W, strain HOC1, active compounds read low",1.03
same,normalized growth,"S. cerevisiae deletion strains, locus YKL009W, strain mrt4, active compounds read low",0.364 (active)
same,normalized growth,"S. cerevisiae deletion strains, locus YKL068W, active compounds read low",0.0545 (active)
same,normalized growth,"S. cerevisiae deletion strains, locus YKL085W, strain MDH1 (second series), active compounds read low",0.0525 (active)
same,normalized growth,"S. cerevisiae deletion strains, locus YKL085W, strain MDH1, active compounds read low",0.0525 (active)
same,normalized growth,"S. cerevisiae deletion strains, locus YKL160W, strain elf1, active compounds read low",0.988
same,normalized growth,"S. cerevisiae deletion strains, locus YKL190W, strain CNB1, active compounds read low",1.01
same,normalized growth,"S. cerevisiae deletion strains, locus YKR001C, strain vps1, active compounds read low",0.0622 (active)
same,normalized growth,"S. cerevisiae deletion strains, locus YKR026C, strain gcn3, active compounds read low",1.01
same,normalized growth,"S. cerevisiae deletion strains, locus YKR091W, strain srl3, active compounds read low",0.982
same,normalized growth,"S. cerevisiae deletion strains, locus YLL001W, strain dnm1, active compounds read low",1.02
same,normalized growth,"S. cerevisiae deletion strains, locus YLL026W, active compounds read low",1.01
same,normalized growth,"S. cerevisiae deletion strains, locus YLL041C, strain sdh2, active compounds read low",0.999
same,normalized growth,"S. cerevisiae deletion strains, locus YLR027C, strain aat2, active compounds read low",1
same,normalized growth,"S. cerevisiae deletion strains, locus YLR039C, strain RIC1, active compounds read low",0.982
same,normalized growth,"S. cerevisiae deletion strains, locus YLR058C, strain SHM2, active compounds read low",1.01
same,normalized growth,"S. cerevisiae deletion strains, locus YLR102C, strain apc9, active compounds read low",0.0602 (active)
same,normalized growth,"S. cerevisiae deletion strains, locus YLR113W, strain HOG1, active compounds read low",1.01
same,normalized growth,"S. cerevisiae deletion strains, locus YLR221C, strain rsa3, active compounds read low",1.05
same,normalized growth,"S. cerevisiae deletion strains, locus YLR258W, strain gsy2, active compounds read low",0.999
same,normalized growth,"S. cerevisiae deletion strains, locus YLR262C, strain YPT6 (second series), active compounds read low",0.96
same,normalized growth,"S. cerevisiae deletion strains, locus YLR262C, strain YPT6, active compounds read low",0.986
same,normalized growth,"S. cerevisiae deletion strains, locus YLR268W, strain sec22, active compounds read low",0.0676 (active)
same,normalized growth,"S. cerevisiae deletion strains, locus YLR320W, strain mms22, active compounds read low",1.02
same,normalized growth,"S. cerevisiae deletion strains, locus YLR330W, strain CHS5, active compounds read low",1.01
same,normalized growth,"S. cerevisiae deletion strains, locus YLR342W, strain FKS1 (second series), active compounds read low",1.03
same,normalized growth,"S. cerevisiae deletion strains, locus YLR342W, strain FKS1, active compounds read low",0.994
same,normalized growth,"S. cerevisiae deletion strains, locus YLR357W, strain rsc2, active compounds read low",1.03
same,normalized growth,"S. cerevisiae deletion strains, locus YLR370C, strain arc18, active compounds read low",0.983
same,normalized growth,"S. cerevisiae deletion strains, locus YLR371W, strain rom2, active compounds read low",0.0619 (active)
same,normalized growth,"S. cerevisiae deletion strains, locus YLR384C, strain iki3, active compounds read low",0.983
same,normalized growth,"S. cerevisiae deletion strains, locus YLR418C, strain cdc73, active compounds read low",0.0929 (active)
same,normalized growth,"S. cerevisiae deletion strains, locus YML016C, strain PPZ1, active compounds read low",1.02
same,normalized growth,"S. cerevisiae deletion strains, locus YML032C, strain rad52, active compounds read low",0.15 (active)
same,normalized growth,"S. cerevisiae deletion strains, locus YML120C, strain ndi1, active compounds read low",0.994
same,normalized growth,"S. cerevisiae deletion strains, locus YML124C, strain tub3, active compounds read low",0.0589 (active)
same,normalized growth,"S. cerevisiae deletion strains, locus YMR058W, strain fet3, active compounds read low",0.984
same,normalized growth,"S. cerevisiae deletion strains, locus YMR078C, strain ctf18, active compounds read low",0.072 (active)
same,normalized growth,"S. cerevisiae deletion strains, locus YMR125W, strain sto1, active compounds read low",0.997
same,normalized growth,"S. cerevisiae deletion strains, locus YMR129W, active compounds read low",0.999
same,normalized growth,"S. cerevisiae deletion strains, locus YMR205C, strain PFK2, active compounds read low",1
same,normalized growth,"S. cerevisiae deletion strains, locus YMR223W, strain ubp8, active compounds read low",0.0665 (active)
same,normalized growth,"S. cerevisiae deletion strains, locus YMR231W, strain pep5, active compounds read low",0.991
same,normalized growth,"S. cerevisiae deletion strains, locus YMR263W, strain SAP30, active compounds read low",1
same,normalized growth,"S. cerevisiae deletion strains, locus YMR307W, strain GAS1, active compounds read low",1.06
same,normalized growth,"S. cerevisiae deletion strains, locus YNL067W, strain RPL9B, active compounds read low",1
same,normalized growth,"S. cerevisiae deletion strains, locus YNL071W, strain lat1, active compounds read low",0.992
same,normalized growth,"S. cerevisiae deletion strains, locus YNL128W, strain TEP1, active compounds read low",1
same,normalized growth,"S. cerevisiae deletion strains, locus YNL153C, strain GIM3, active compounds read low",0.998
same,normalized growth,"S. cerevisiae deletion strains, locus YNL183C, strain NPR1, active compounds read low",0.956
same,normalized growth,"S. cerevisiae deletion strains, locus YNL209W, strain ssb2, active compounds read low",0.985
same,normalized growth,"S. cerevisiae deletion strains, locus YNL233W, strain BNI4, active compounds read low",1
same,normalized growth,"S. cerevisiae deletion strains, locus YNL248C, strain rpa49, active compounds read low",0.961
same,normalized growth,"S. cerevisiae deletion strains, locus YNL250W, strain rad50, active compounds read low",0.065 (active)
same,normalized growth,"S. cerevisiae deletion strains, locus YNL271C, strain bni1, active compounds read low",0.0603 (active)
same,normalized growth,"S. cerevisiae deletion strains, locus YNL298W, strain CLA4, active compounds read low",0.0602 (active)
same,normalized growth,"S. cerevisiae deletion strains, locus YNL307C, strain MCK1, active compounds read low",0.069 (active)
same,normalized growth,"S. cerevisiae deletion strains, locus YNL322C, strain KRE1 (second series), active compounds read low",0.985
same,normalized growth,"S. cerevisiae deletion strains, locus YNL322C, strain KRE1, active compounds read low",1.02
same,normalized growth,"S. cerevisiae deletion strains, locus YNR049C, strain mso1, active compounds read low",0.975
same,normalized growth,"S. cerevisiae deletion strains, locus YNR052C, strain pop2, active compounds read low",0.112 (active)
same,normalized growth,"S. cerevisiae deletion strains, locus YOL006C, strain TOP1, active compounds read low",0.901
same,normalized growth,"S. cerevisiae deletion strains, locus YOL147C, strain pex11, active compounds read low",0.0888 (active)
same,normalized growth,"S. cerevisiae deletion strains, locus YOR001W, strain rrp6, active compounds read low",1.01
same,normalized growth,"S. cerevisiae deletion strains, locus YOR061W, strain CKA2, active compounds read low",1.01
same,normalized growth,"S. cerevisiae deletion strains, locus YOR069W, strain VPS5, active compounds read low",1.01
same,normalized growth,"S. cerevisiae deletion strains, locus YOR070C, strain gyp1, active compounds read low",0.991
same,normalized growth,"S. cerevisiae deletion strains, locus YOR080W, strain dia2, active compounds read low",0.984
same,normalized growth,"S. cerevisiae deletion strains, locus YOR083W, strain WHI5, active compounds read low",1
same,normalized growth,"S. cerevisiae deletion strains, locus YOR106W, strain vam3, active compounds read low",0.997
same,normalized growth,"S. cerevisiae deletion strains, locus YOR136W, strain idh2, active compounds read low",0.0732 (active)
same,normalized growth,"S. cerevisiae deletion strains, locus YOR144C, strain elg1, active compounds read low",0.131 (active)
same,normalized growth,"S. cerevisiae deletion strains, locus YOR184W, strain ser1, active compounds read low",0.0712 (active)
same,normalized growth,"S. cerevisiae deletion strains, locus YOR231W, strain MKK1, active compounds read low",0.985
same,normalized growth,"S. cerevisiae deletion strains, locus YOR265W, strain rbl2, active compounds read low",0.985
same,normalized growth,"S. cerevisiae deletion strains, locus YOR270C, strain vph1, active compounds read low",0.885
same,normalized growth,"S. cerevisiae deletion strains, locus YOR290C, strain snf2, active compounds read low",0.956
same,normalized growth,"S. cerevisiae deletion strains, locus YOR316C, strain cot1, active compounds read low",0.0594 (active)
same,normalized growth,"S. cerevisiae deletion strains, locus YPL051W, strain arl3, active compounds read low",0.996
same,normalized growth,"S. cerevisiae deletion strains, locus YPL055C, strain LGE1, active compounds read low",0.968
same,normalized growth,"S. cerevisiae deletion strains, locus YPL078C, strain atp4, active compounds read low",0.982
same,normalized growth,"S. cerevisiae deletion strains, locus YPL106C, strain sse1, active compounds read low",0.975
same,normalized growth,"S. cerevisiae deletion strains, locus YPL240C, strain hsp82, active compounds read low",0.993
same,normalized growth,"S. cerevisiae deletion strains, locus YPL241C, strain CIN2, active compounds read low",1.01
same,normalized growth,"S. cerevisiae deletion strains, locus YPL256C, strain CLN2, active compounds read low",0.948
same,normalized growth,"S. cerevisiae deletion strains, locus YPR119W, strain clb2, active compounds read low",0.0629 (active)
same,normalized growth,"S. cerevisiae deletion strains, locus YPR141C, strain kar3, active compounds read low",0.0773 (active)
same,normalized growth,"S. cerevisiae deletion strains, locus YPR163C, strain tif3, active compounds read low",0.0691 (active)
same,normalized growth,"S. cerevisiae deletion strains, locus YPR167C, strain met16, active compounds read low",0.0608 (active)
same,normalized growth,"S. cerevisiae deletion strains, strain wtn01, active compounds read low",0.0601 (active)
same,normalized growth,"S. cerevisiae strains, strain wild type, active compounds read low",1.02

# From PubChem BioAssay AID1159580 (chemical genetic matrix, 2015)
